The test addresses MAP kinase-activated protein kinase 3 (Homo sapiens) (UniProt Q16644). The following applies: at 1 µM.
Chain of MAP kinase-activated protein kinase 3 (Homo sapiens) (Q16644 whole entry, looked up): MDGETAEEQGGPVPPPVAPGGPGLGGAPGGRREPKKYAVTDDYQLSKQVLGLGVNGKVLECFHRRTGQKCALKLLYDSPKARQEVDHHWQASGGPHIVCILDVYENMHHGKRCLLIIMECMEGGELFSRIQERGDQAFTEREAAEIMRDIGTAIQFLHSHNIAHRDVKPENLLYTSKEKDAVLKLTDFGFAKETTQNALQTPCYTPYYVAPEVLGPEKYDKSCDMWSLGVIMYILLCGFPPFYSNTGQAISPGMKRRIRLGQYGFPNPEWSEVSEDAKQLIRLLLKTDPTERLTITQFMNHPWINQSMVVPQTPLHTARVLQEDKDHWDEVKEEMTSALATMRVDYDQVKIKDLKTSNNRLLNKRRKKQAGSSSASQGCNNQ
On to `Cc1cc(C)c(/C=C2\C(=O)Nc3ccccc32)[nH]1`, for which the residual activity is 140%.
Take `CC#CC(=O)Nc1cc2c(Nc3ccc(F)c(Cl)c3)ncnc2cn1`: the residual activity was 104%.
Then `COc1cc2ncnc(Nc3ccc(Oc4ccccc4)cc3)c2cc1OC`, with 118%; and `CC(=O)O/N=C1\C(=C2\C(=O)Nc3cc(Br)ccc32)Nc2ccccc21`, with 97%.
In the case of `CN(C)c1ccc(/C=C2\C(=O)Nc3ccccc32)cc1`, the residual activity came to 101%.
Under `COc1cc2c(cc1OC)-c1n[nH]c(Nc3cccc(F)c3)c1C2` stands 99%; under `NC(=O)Nc1sc(-c2ccc(F)cc2)cc1C(N)=O`, 98%.
Under `O=c1cc(-c2cccc3c2Sc2ccccc2S3)oc(N2CCOCC2)c1` stands 115%; under `COc1cc2nccc(Oc3ccc(NC(=S)NC(=O)c4ccccc4C)cc3)c2cc1OC`, 101%; under `Nc1n[nH]c2nc3ccccc3nc12`, 99%.
Then `Oc1ccc(-c2nc(-c3ccc(F)cc3)c(-c3ccncc3)[nH]2)cc1`, with 127%; and `c1ccc(-c2n[nH]cc2-c2ccnc3ccccc23)nc1`, with 109%; and `Nc1ncnc2c1cnn2-c1ccccc1`, with 95%.
`O=C(CCCc1ccc(-c2ccccc2F)cc1)Nc1ccc(O)cc1`: the residual activity came out at 100%.
Turning to `Oc1ccc(Nc2nc(-c3ccc(Cl)cc3)cs2)cc1`, the residual activity came to 139%.
Take `NC(=O)c1ccc2[nH]c(-c3ccc(Oc4ccc(Cl)cc4)cc3)nc2c1`: the residual activity was determined as 111%.
`CC[n+]1c(/C=C/N(C)c2ccccc2)n(-c2ccccc2)c2ccc(-c3nc4ccccc4s3)cc21`: the residual activity is 100%.
Then `Cc1cc2ncc(-c3ccccc3)nc2cc1C`, with 135%; and `Nc1nc(Nc2ccc(S(N)(=O)=O)cc2)nn1C(=O)c1c(F)cccc1F`, with 103%.
Regarding `COc1ccc(OC)c2c(=S)c3ccccc3[nH]c12`, the residual activity came out at 100%.
With `O=C1Nc2ccccc2/C1=C1/Nc2ccccc2/C1=N\OCCC(O)CO` (stereo unspecified), the residual activity was 106%.
Under `N#C/C(=C1/Nc2ccccc2S1)c1ccnc(NCCc2cccnc2)n1` stands 99%; under `O=C1Nc2cc(Br)ccc2/C1=C1/Nc2ccccc2/C1=N\O`, 98%; under `O=C(O)c1ccc2c3c1cccc3c(=O)n1c3ccccc3nc21`, 123%.
Under `CC(C)n1cnc2c(NCc3ccccc3)nc(NCCCO)nc21` stands 91%; under `Nc1ccc2ncnc(NCCc3ccc(Oc4ccccc4)cc3)c2c1`, 117%.
In the case of `c1ccc2c(-c3ccncc3)c[nH]c2c1`, the residual activity was 103%.
Consider `CN[C@@H]1C[C@H]2O[C@@](C)([C@@H]1OC)n1c3ccccc3c3c4c(c5c6ccccc6n2c5c31)C(=O)NC4`, for which the residual activity was 101%.
For `O=c1cc(N2CCOCC2)oc2c1ccc1ccccc12`, the residual activity is 127%.
Regarding `CO[C@H]1[C@@H](OC)C[C@H](C)[C@@H](OC)C2=CC(=O)C=C(NC(=O)/C(C)=C/C=C/[C@H](OC)[C@@H](OC(N)=O)/C(C)=C/[C@@H]1C)C2=O`, the residual activity stood at 110%.
For the compound `CN(C)S(=O)(=O)c1ccc2c(c1)/C(=C/c1cc3c([nH]1)CCCC3)C(=O)N2`, the residual activity was 94%.
For `O=C1C(Cl)=C(N2C(=O)CCC2=O)C(=O)c2ccccc21`, the residual activity turned out to be 101%.
For the compound `Cn1cnc2cc3c(Nc4cccc(Br)c4)ncnc3cc21`, the residual activity came out at 107%.
For `Nc1n[nH]c2nnc(-c3c(-c4ccccc4)nn4ccccc34)cc12`, the residual activity came out at 99%.
As to `CNc1cc2c(Nc3cccc(Br)c3)ncnc2cn1`, the residual activity was found to be 117%.
Turning to `O=C1Nc2ccc(Cl)cc2/C1=C/c1cc(Cl)c(O)c(Cl)c1`, the residual activity turned out to be 92%.

(Values after ChEMBL document CHEMBL2218924, “A broad activity screen in support of a chemogenomic map for kinase signalling research and drug discovery” (Biochem J, 2013).)
